Experimental data as given in paper PMC12136788.
Changes are numbered by the printed parent chain. In all, about 24,000 sequences were measured (“enrichment r”: median about 0.99, highest 2% from about 3.7 on). The full list was thinned out, with the highest values kept by preference.

T1: UNK ZnF1-3 (human, UniProt Q9C0B0 31-174)
T1 sequence: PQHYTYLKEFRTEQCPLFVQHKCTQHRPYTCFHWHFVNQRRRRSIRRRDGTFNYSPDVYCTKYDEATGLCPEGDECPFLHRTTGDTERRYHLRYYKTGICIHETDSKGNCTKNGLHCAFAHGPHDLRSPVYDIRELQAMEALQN

B1: 109540647_109541272_703_CDS_ENSG00000076248_ENST00000242576|human|control|control (ssRNA)
RNA: GGGAGUUCUACAGUCCGACGAUCACGAACCGUGAGGACAGCGUUGAGAAGGAGAACACCUUGCUUGGCCCACCCAGAUAAAUCUCCAUGGCCAGGAUGAACAAAAUCCUCUAUGUCUGUAGACAACUCUUUAUAAAUGUUCUCCAACAGAGGAUUGAGCAUCA
B2: chr20:52835626:52835627:+_ENSG00000101132_ENST00000441080|hu_mus|FALSE|FALSE (ssRNA)
RNA: GGGAGUUCUACAGUCCGACGAUCUGCCUCGAGGUUUAUGUUGCUGCCAAAUUUCGCGUAUAGCUGCACCUUCAGGUCGGCUAACACCCGCUGGAUGGACGCCACUCUGGACUCUAAGGCAUCAAUCUCUUCUUGCAAAGUUUUCAACAGAGGAUUGAGCAUCA
B3: chr1:39494447:39494448:+_ENSG00000168653_ENST00000372967|hu_mus|hu_hu_hu_mus_False|48_48 (ssRNA)
RNA: GGGAGUUCUACAGUCCGACGAUCGCACCGAGCGGCGUUCUUAUAGGGCUGUUCUGCGCUUAGGAACAUAAAGUGCCGGUCCAGGCUAAGGCCGAACUUUUUCUGUAUGUCAAGGAAAGGCAUGGCUCUGCAGUGCCCUUGUCACAACAGAGGAUUGAGCAUCA
B4: chr2:131829505:131829506:-_ENSG00000152102_ENST00000409185|hu_mus|FALSE|FALSE (ssRNA)
RNA: GGGAGUUCUACAGUCCGACGAUCCGCUCCAGGGUACAUGUUAGGAGAAUAGGCAGGUGCUGCUGCAUAGCCCACAGGAAAACCAGCUGGAUAUCCAAUUCCUUUGGCAUUUGCAUAGGGAACGCCAGAAGACCCAGGGCUAUACAACAGAGGAUUGAGCAUCA
B5: chr14:105707756:105707757:+_ENSMUSG00000053253_ENSMUST00000138283|mus_hu|motif|central (ssRNA)
RNA: GGGAGUUCUACAGUCCGACGAUCAUUUAUUUUUCUUAUAAAGGACAUUUGGUAUUCCCACAUUUUCUUAAAAUUUGUCCGGAAACAAAUUCUAUCUUUAACACUCACGUUUCUAAAUAUAUAUAUGUGUGUGUGUAUAUAUAUCAACAGAGGAUUGAGCAUCA
B6: chr10:33190432:33190433:-_ENSG00000150093_ENST00000302278|hu_mus|hu_hu_hu_mus_True|68_78 (ssRNA)
RNA: GGGAGUUCUACAGUCCGACGAUCUACAUUUUCCAAACCUGCAUGUGAAUAAAACCCUGGCAAUAUUGCCCUAAAGCUACCCUACUGUGACUAAGAUGCUGCUGCUGUGAGCUUGGUGUUGCAAAAUCCGCCUGAGUAGGAUUCCAACAGAGGAUUGAGCAUCA
B7: chr10:123500321:123500322:-_ENSG00000107669_ENST00000369043|hu_mus|FALSE|FALSE (ssRNA)
RNA: GGGAGUUCUACAGUCCGACGAUCGAUAUGCUAAGAAACCACACAAAACUGGCAUUUGCAAAUGGAUAAAAAUAGGAUAGAUUGCUUGAAAGAAAACAUAAACAAUAAUUUUAUCUAAAUAAUUUUAAUUGAGUGACUAUAUUCCAACAGAGGAUUGAGCAUCA
B8: chr1:120316058:120316059:+_ENSMUSG00000064302_ENSMUST00000049404|mus_mus|FALSE|FALSE (ssRNA)
RNA: GGGAGUUCUACAGUCCGACGAUCCACCAUGUGUGUCUGAAGAGCAGCUGGUAGGAUAUUAAAAGUCCAAUUUAAAUAACUAGUAGGCAAUAAAGGAGAGAGUGGCGGAGUGAUGAUCUACAACUGGGUCUGAAAUACUUCAUACAACAGAGGAUUGAGCAUCA
B9: chr10:62229464:62229465:-_ENSMUSG00000020074_ENSMUST00000020268|mus_mus|FALSE|FALSE (ssRNA)
RNA: GGGAGUUCUACAGUCCGACGAUCCAGUUGAAAUGGUCUUGACAAAGGGAAAGCAUCCACCCAUGUAAACUGAGCAUCAAAAAAGUCACUAGGAAUAUAUAAGUUCUGAUAACGGCGCCUUAGUUCCAUCAUGUCACAACUGGGCAACAGAGGAUUGAGCAUCA
B10: chr12:55960871:55960872:-_ENSMUSG00000062929_ENSMUST00000078124|mus_hu|FALSE|FALSE (ssRNA)
RNA: GGGAGUUCUACAGUCCGACGAUCUACUAAUGUUUAAGACUGCUAUUAUCAAUUCCUAUUCCAAUUCAAUUUGCAAAAUAUAUUCAGAAAUAGUAGGUGAAAUGACUGUUCCGAAACAUCAGAAGUAUCAUUAAACUUUUAAAGCAACAGAGGAUUGAGCAUCA
B11: chr10:62229464:62229465:-_ENSMUSG00000020074_ENSMUST00000020268|mus_hu|FALSE|FALSE (ssRNA)
RNA: B9 RNA with U27C, C69U, A93U, U99C, G102A, C105U
B12: chr1:235506153:235506154:+_ENSG00000152904_ENST00000391855|hu_hu|FALSE|FALSE (ssRNA)
RNA: GGGAGUUCUACAGUCCGACGAUCCUACUCACCUAUUUACUGUUUCUGGAGAAUAACAAAUUUUUUAAAAGGUGGUAAGGCUAAAAGACAAAAAAAAGAUUAACUAAAAUAAGCUAUGAGGUCCAAUCAAGAAUGGCUUAACAUCAACAGAGGAUUGAGCAUCA
B13: chr17:65336665:65336666:-_ENSG00000197170_ENST00000356126|hu_mus|FALSE|FALSE (ssRNA)
RNA: GGGAGUUCUACAGUCCGACGAUCACACAUGUCCUGUUUUUAUUACUAUCACGUGGCUGUCAGGUGAAUAAAAACAAAUAGUAUGAACACACUCAAGGAAAGCUGAGACACAAACCUUUCUGUCUUCAGACUGAAAAAAUGUUUCAACAGAGGAUUGAGCAUCA
B14: chr1:58468927:58468928:-_ENSMUSG00000026034_ENSMUST00000148330|mus_mus|mus_mus_mus_hu_False|98_108 (ssRNA)
RNA: GGGAGUUCUACAGUCCGACGAUCAAUCUAUAAUUACUGAAAGAUGUACCUUAGCUAUGUACUUAAUGAACCAAAUUACCCAAACAAAAUAAACAUGGCAAUAUAAAAAUGUUAAGAAUUUACAAAGCUGUACAAAAUAACUUACAACAGAGGAUUGAGCAUCA
B15: chr2:121263671:121263672:+_ENSMUSG00000027248_ENSMUST00000028683|mus_mus|FALSE|FALSE (ssRNA)
RNA: GGGAGUUCUACAGUCCGACGAUCAAAACGACAGUAUAAAGGGGGCACAUUUAUUGUCACUGUUCCAAAUGUACAAAAAAAAUUAGAAAAUAACCCCCCAACUCAAUUCCCCCCACCCCCACAACAUUCUUCCCAACACAAAUACAACAGAGGAUUGAGCAUCA
B16: chrX:71549762:71549763:+_ENSMUSG00000019087_ENSMUST00000019231|mus_mus|mus_mus_mus_hu_False|78_78 (ssRNA)
RNA: GGGAGUUCUACAGUCCGACGAUCAAACCCGUGUACUUCUUAUUGUUAGCACAACAUUCCCCCCCAACGAUAACGACAGCCAAGCAGGACAGACAGUUAAGUAGUACUUCCACACUCCCAAACUCAGGGAGCCCUAUAACCUUACAACAGAGGAUUGAGCAUCA

These binders were tested against T1, UNK ZnF1-3 (assay: nsRBNS (natural sequence RNA bind-n-seq); RBNS binding buffer (assumed for nsRBNS): 25 mM Tris pH 7.5, 150 mM KCl, 3 mM MgCl2, 0.01% Triton X-100, 500 ug/ml BSA, 20 U/ml SUPERase-In, 4 C; UNK is unkempt and MSI1 is Musashi-1; names of the RNAs are library labels; protein concentration not given here; high values mean tight binding).

First: B1
Second: B2
The binding signal of the first is higher: 1.34 enrichment R for the first, 0.762 enrichment R for the second.

First: B3
Second: B4
The binding signal of the first is lower: 0.888 enrichment R for the first, 0.945 enrichment R for the second.

Compared with B5, B6 is higher in binding signal: 0.913 enrichment R for the first, 1.15 enrichment R for the second.

Compared with B7, B8 is lower in binding signal: 5.07 enrichment R for the first, 2.28 enrichment R for the second.

Compared with B9, B10 is lower in binding signal: 3.38 enrichment R for the first, 0.797 enrichment R for the second.

Compared with B11, B12 is lower in binding signal: 6.32 enrichment R for the first, 5.06 enrichment R for the second.

Going from B13 to B14, the binding signal rises from 1.19 enrichment R to 1.97 enrichment R.

First: B15
Second: B16
The binding signal of the first is higher: 5.9 enrichment R for the first, 1.31 enrichment R for the second.
